Assay results reported in PubChem BioAssay (NCATS).
“And” between values parts separate entries of the source, which are not always exact repeats. Identical values can stand only once. Inconclusive results are not listed. The source made the active and inactive calls. Unless noted, calls follow the shape of the dose curve; as a rule, active = well fitted curve in the direction sought with a large enough effect; inconclusive = small, poorly fitted or top-dose-only effect, or another doubt; inactive = no such curve, though single readings can be large; an effect the other way counts as inactive or inconclusive.

Assays:
[1] = biological target: Arylsulfatase A (Homo sapiens) (UniProt P15289); test: qHTS screen for enhancers of Arylsulfatase A (ASA1): LOPAC Validation Assay (AID 720538); settings: outcome: dose series up to 57.5 µM
In short: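 SV40-transformed skin fibroblasts from an MLD patient (ASA-I179S) were treated with compounds for 48h at 37 degree C, then lysed with 0.5mM pNCS final substrate for 14h at room temperature; NaOH stop, fluorescence read (Ex=525 nm; Em=598 nm).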

[2] = qHTS for compounds that reverse cellular toxicity of Amyloid beta (A-beta) peptide in yeast: LOPAC Validation Assay (AID 720559);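 also: plate controls were DMSO for no effect and equimolar ferric chloride plus clioquinol rescue for full effect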
In short: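 Yeast cells expressing toxic A-beta were combined with pinned compounds in growth medium and incubated 48 hr at 30 C. Growth was read as absorbance at 600 nm and normalized to DMSO and to an equimolar FeCl3/clioquinol positive control.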

[3] = qHTS for Activators of Parkin Expression: LOPAC Validation Assay (NLuc Reporter) (AID 720572)
In short: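 Compound effects on Parkin promoter activity were measured as NanoLuc luminescence after 24 h at 37 C. The neuronal reporter line also carried FLuc, which was read first. LOPAC compounds were tested at 7 concentrations, with normalization to DMSO (0%) and positive control (100%).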

[4] = qHTS for Activators of Parkin Expression: LOPAC Validation Assay (FLuc Reporter) (AID 720573)
In short: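 Neuronal cell line stably carrying FLuc/NLuc coincidence reporter under Parkin promoter; cells plated 24 h, then compounds added in 7-point dose response for 24 h at 37 C. FLuc luminescence read; normalized to DMSO and positive control (100%).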

[5] = biological target: T1, Hexokinase-4 (Homo sapiens) + Glucokinase regulatory protein (Homo sapiens) (UniProt P35557+Q14397); test: qHTS assay for inhibitors of recombinant human GCK-GKRP interaction: Diaphorase-coupled assay (AID 743205)
In short: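 GST-GCK (10 nM) with FLAG-GKRP (10 nM), 5 mM glucose and 0.4 mM ATP in pH 7.6 Hepes; compounds preincubated 20 min with substrate. G6PDH/diaphorase coupling converts resazurin to resorufin, read kinetically (ex 525/em 590 nm) for 30 min.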

[6] = biological target: T1, Hexokinase-4 (Homo sapiens) + Glucokinase regulatory protein (Homo sapiens); test: qHTS assay for inhibitors of recombinant human GCK-GKRP interaction: ADP-Glo assay (AID 743206);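 also: plate controls were DMSO plus enzyme for no effect and no enzyme for full effect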
In short: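 Pin-transferred compounds meet a 15 nM GST-GCK/15 nM FLAG-GKRP/2 uM S6P mix (dispense concentrations). ATP is then added to 0.4 mM final with 5 mM glucose, and the reaction runs 60 min at room temperature. ADP is quantified luminescently.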

[7] = biological target: T1, Hexokinase-4 (Homo sapiens) + Glucokinase regulatory protein (Homo sapiens); test: qHTS assay for inhibitors of recombinant human GCK-GKRP interaction: HTRF assay (AID 743207);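 also: 0% = DMSO with GCK present and -100% = DMSO wells lacking GCK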
In short: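 GST-GCK and FLAG-GKRP (5 nM each) were combined with 2 uM S6P in pH 7.1 Hepes/MgCl2/KCl/DTT buffer, then compound and anti-FLAG XL665/anti-GST K antibodies were added. After 60 min at room temperature, HTRF 665/615 nm emission was read.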

[8] = biological target: Tyrosine-protein kinase Yes (Homo sapiens) (UniProt P07947); test: qHTS for small molecule inhibitors of Yes1 kinase: Primary Screen (AID 686947); also: nearly all actives have a fitted effect of over 60% in size; also: potency is read from the fitted curve at half-maximal effect
In short: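 ADP-Glo luminescence reports ADP formed by 4 nM Yes1 phosphorylating poly(E4Y) (0.3 mg/mL) with 0.1 mM ATP for 60 min at room temperature, following 20 min compound preincubation; normalised between DMSO wells with and without enzyme.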

[9] = qHTS for small molecule inhibitors of Yes1 kinase: Counter Assay (AID 686950);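 also: no kinase present so only ADP-Glo detection of a fixed ADP amount is tested; luminescence from ADP-Glo reporting ADP in a fixed ATP and ADP mixture; 0% = DMSO wells with ATP plus ADP and -100% = ATP-only wells without ADP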
In short: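 ADP-Glo luminescence read after a 60 min room-temperature incubation of compound with an ATP/ADP mix (0.08 mM/0.02 mM) and no kinase, following a 20 min compound preincubation. Signal scaled between ATP+ADP (max) and 0.1 mM ATP-only (min) wells; Tris pH 7.5, Mg2+, DTT.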

[10] = qHTS Assay for Identifying Gametocytocidal Compounds (AID 743244); also: potency is read from the fitted curve at half-maximal effect;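 as to max response: % is scaled to controls: 0 for no effect and ±100 for the full control effect; actives lower the fluorescent signal which means gametocytes are killed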; settings: P. falciparum 3D7 stage III-V gametocytes, alamarBlue, 72 h; max response: stronger effect = lower value
In short: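 Fluorescence at Ex 525/Em 598 nm, recorded 24 h after alamarBlue addition, reports residual metabolic activity of 3D7 gametocytes (stages III–V) following 72 h compound exposure at 37 °C, 5% CO2.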

[11] = qHTS profiling for inhibitors of Plasmodium falciparum (3D7) proliferation (AID 743322; call rule not given here;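 also: infected erythrocytes exposed to compound for 72 h before lysis; 100% = DMSO vehicle wells and 0% = 0.29 µM artemisinin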); settings: P. falciparum 3D7 proliferation; at 28.7 µM (top of the series) unless noted
In short: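 Parasite DNA was quantified by SYBR Green I fluorescence (ex 485, em 535 nm) after overnight lysis in saponin/Triton buffer at room temperature. Cultures at 0.3% parasitemia and 2.5% hematocrit were first exposed to compound for 72 h at 37 C; signals were normalised to artemisinin (0.29 uM) and vehicle wells.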

[12] = qHTS profiling for inhibitors of Plasmodium falciparum (DD2) proliferation (AID 743323; call rule not given here); settings: lower = more inhibition; at 28.7 µM (top of the series) unless noted
In short: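 P. falciparum Dd2-infected erythrocytes (0.3% parasitemia, 2.5% hematocrit) exposed 72 h at 37 C, 5% CO2. Lysis with SYBR Green, overnight at room temperature, fluorescence 485/535 nm; normalized to 0.29 uM artemisinin and DMSO.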

[13] = qHTS assay for environmental chemicals that activate the Aryl hydrocarbon Receptor (AhR) signaling pathway (AID 651777); settings: 1A2-DRE human hepatoma cells, luciferase, 24 h; activation: stronger effect = higher value; also: % of control where 0% means no effect; nearly all actives have a fitted effect of over 15% in size
In short: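 AhR activation is scored as a rise in luciferase from a stable DRE–CYP1A2 promoter construct in human hepatoma cells. Treatment lasts 24 hr at 37 C; detection uses One-Glo after 30 min at room temperature.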

[14] = biological target: Peroxisome proliferator-activated receptor alpha (Homo sapiens) (UniProt Q07869); test: qHTS assay for small molecule agonists of the peroxisome proliferator-activated receptor alpha (PPARalpha) signaling pathway (AID 651778); settings: PathHunter PPARalpha complementation, chemiluminescence, 6 h; max response: stronger effect = higher value; also: potency is read from the fitted curve at half-maximal effect; as to max response: % of control where 0% means no effect
In short: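 Chemiluminescence from complemented enzyme reported PPARalpha activation in cells after 6 hr of compound treatment at 37 C. The detection reagent was incubated for 60 min at room temperature, and compounds were scored as agonists.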

[15] = qHTS assay for small molecule agonists of the antioxidant response element (ARE) signaling pathway measured by Nrf2-dependant transcriptional activity (AID 720636; active = well fitted curve in the direction sought with a large enough effect in the repeat runs; an effect the other way counts as inactive or inconclusive;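 also: HepG2 cells with an ARE-driven luciferase reporter; % of control where 0% means no effect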)
In short: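 First, ARE-luc HepG2 cells attached for 6 hr at 37 C in 1% dialyzed FBS medium. Next, compound or DMSO was added and incubated 16 hr. Finally, ONE-Glo reagent was added and luminescence measured after 30 min.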

[16] = qHTS assay for small molecule agonists of the antioxidant response element (ARE) signaling pathway measured by Nrf2-dependant transcriptional activity - cell viability counter screen (AID 720653; active = well fitted curve in the direction sought with a large enough effect in the repeat runs; an effect the other way counts as inactive or inconclusive; also: % is scaled to controls: 0 for no effect and ±100 for the full control effect); settings: ARE-bla HepG2 viability, CellTiter-Glo ATP luminescence, 16 h; max response: stronger effect = lower value
In short: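 Cytotoxicity counter screen: intracellular ATP quantified by CellTiter-Glo luminescence in the same ARE-bla HepG2 plates, after 16 h compound exposure and a 2 h beta-lactamase substrate step.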

[17] = qHTS assay for cell viability of HEK293 cells (AID 743288); settings: ATP luminescence (CellTiter-Glo), 18 h; max response: stronger effect = lower value; also: % is scaled to controls: 0 for no effect and ±100 for the full control effect; nearly all actives have a fitted effect of over 50% in size
In short: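 After 18 h compound exposure at 37 C, parental HEK293 cells (2,000/well) are lysed with CellTiter-Glo and luminescence is read following 30 min at room temperature.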

[18] = qHTS assay for cell viability of the p53RE-bla HCT-116 cell line (AID 743292); also: % is scaled to controls: 0 for no effect and ±100 for the full control effect; nearly all actives have a fitted effect of over 55% in size
In short: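 Quantitative high-throughput format: compounds in DMSO were pinned onto p53RE-bla HCT-116 cells (4,000/well) and incubated 16 h at 37 C. Total intracellular ATP, read by CellTiter-Glo luminescence, reflects viable cell number.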

[19] = biological target: Nuclear receptor ROR-gamma (Homo sapiens) (UniProt P51449); test: qHTS assay for small molecule antagonists of the retinoid-related orphan receptor gamma (ROR-gamma) signaling pathway (AID 651802);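 also: CHO cells with doxycycline-induced ROR-gamma expression; luciferase reporter luminescence driven by ROR response element; % is scaled to controls: 0 for no effect and ±100 for the full control effect; nearly all actives have a fitted effect of over 60% in size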
In short: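 Luminescence (One-Glo, 30 min RT) measured 16 h after compound addition and doxycycline induction at 37C. Reporter: RORE-luciferase under TET-inducible ROR-gamma in CHO cells.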

T1 sequence (P35557 whole entry, looked up): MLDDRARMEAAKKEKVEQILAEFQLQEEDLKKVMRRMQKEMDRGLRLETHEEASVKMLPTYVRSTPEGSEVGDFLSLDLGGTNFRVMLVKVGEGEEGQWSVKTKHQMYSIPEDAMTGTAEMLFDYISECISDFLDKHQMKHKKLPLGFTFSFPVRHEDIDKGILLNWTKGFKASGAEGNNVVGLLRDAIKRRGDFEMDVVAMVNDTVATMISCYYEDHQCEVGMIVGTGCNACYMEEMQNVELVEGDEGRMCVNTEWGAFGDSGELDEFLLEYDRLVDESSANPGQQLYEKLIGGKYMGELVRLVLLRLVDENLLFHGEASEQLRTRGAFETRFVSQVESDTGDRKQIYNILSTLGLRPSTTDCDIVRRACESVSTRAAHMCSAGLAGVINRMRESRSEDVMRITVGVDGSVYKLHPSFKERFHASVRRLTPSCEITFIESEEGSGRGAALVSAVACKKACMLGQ
T1 sequence (Q14397 whole entry, looked up): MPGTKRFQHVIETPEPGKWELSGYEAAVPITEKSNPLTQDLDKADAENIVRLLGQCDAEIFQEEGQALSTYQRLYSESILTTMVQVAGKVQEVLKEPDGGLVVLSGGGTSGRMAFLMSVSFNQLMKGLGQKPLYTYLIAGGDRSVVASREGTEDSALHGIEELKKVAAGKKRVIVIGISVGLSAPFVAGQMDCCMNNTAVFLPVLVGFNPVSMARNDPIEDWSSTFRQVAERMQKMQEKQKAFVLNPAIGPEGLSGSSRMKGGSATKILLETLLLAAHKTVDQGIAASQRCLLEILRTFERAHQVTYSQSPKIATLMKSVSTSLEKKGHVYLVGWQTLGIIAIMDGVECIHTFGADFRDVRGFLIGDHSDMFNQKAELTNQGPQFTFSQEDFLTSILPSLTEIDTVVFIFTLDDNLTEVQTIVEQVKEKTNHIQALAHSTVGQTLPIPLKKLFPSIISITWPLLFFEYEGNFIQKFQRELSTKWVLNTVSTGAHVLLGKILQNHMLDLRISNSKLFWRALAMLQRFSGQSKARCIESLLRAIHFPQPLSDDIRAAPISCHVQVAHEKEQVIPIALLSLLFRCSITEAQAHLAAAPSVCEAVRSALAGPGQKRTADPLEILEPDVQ
Sequence of Peroxisome proliferator-activated receptor alpha (Homo sapiens) (Q07869 whole entry, looked up): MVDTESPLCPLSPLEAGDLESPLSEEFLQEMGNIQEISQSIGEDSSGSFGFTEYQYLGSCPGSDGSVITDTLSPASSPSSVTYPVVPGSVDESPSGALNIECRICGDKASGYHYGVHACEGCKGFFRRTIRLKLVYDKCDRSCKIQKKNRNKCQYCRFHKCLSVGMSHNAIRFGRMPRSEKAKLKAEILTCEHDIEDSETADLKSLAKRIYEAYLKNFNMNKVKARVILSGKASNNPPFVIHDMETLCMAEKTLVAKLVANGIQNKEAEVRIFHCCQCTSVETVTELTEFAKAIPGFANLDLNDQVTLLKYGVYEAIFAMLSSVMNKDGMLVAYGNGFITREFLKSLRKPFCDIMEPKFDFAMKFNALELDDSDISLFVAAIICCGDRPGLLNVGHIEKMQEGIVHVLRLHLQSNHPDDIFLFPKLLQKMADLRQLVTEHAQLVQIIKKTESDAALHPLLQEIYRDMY
Sequence of Tyrosine-protein kinase Yes (Homo sapiens) (P07947 whole entry, looked up): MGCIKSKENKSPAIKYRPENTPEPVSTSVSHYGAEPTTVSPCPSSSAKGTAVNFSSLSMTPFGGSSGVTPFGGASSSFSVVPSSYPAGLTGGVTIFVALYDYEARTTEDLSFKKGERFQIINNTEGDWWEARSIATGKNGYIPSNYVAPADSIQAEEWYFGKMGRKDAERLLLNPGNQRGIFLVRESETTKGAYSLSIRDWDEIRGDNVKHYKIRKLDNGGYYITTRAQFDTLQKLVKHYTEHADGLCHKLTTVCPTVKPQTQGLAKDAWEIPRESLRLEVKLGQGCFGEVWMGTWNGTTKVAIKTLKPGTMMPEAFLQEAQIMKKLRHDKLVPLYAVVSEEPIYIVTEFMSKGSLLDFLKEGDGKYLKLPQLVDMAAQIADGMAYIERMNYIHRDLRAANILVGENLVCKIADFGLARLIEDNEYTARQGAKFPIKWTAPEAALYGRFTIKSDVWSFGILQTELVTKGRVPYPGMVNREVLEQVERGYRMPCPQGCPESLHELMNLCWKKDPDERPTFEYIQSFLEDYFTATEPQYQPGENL
Sequence of Arylsulfatase A (Homo sapiens) (P15289 whole entry, looked up): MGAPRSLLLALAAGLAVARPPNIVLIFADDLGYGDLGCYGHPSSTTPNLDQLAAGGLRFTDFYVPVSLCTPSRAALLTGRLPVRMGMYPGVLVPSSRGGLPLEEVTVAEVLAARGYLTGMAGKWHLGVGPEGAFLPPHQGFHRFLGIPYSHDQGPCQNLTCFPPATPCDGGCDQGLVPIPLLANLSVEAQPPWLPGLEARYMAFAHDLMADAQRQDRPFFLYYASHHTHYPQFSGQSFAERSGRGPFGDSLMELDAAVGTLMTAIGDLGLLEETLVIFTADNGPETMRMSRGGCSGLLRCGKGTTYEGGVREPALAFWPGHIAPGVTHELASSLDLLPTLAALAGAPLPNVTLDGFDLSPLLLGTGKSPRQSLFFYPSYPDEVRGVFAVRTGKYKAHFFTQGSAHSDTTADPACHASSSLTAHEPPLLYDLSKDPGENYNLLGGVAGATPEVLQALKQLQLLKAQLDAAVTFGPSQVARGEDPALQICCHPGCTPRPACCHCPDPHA
Sequence of Nuclear receptor ROR-gamma (Homo sapiens) (P51449 whole entry, looked up): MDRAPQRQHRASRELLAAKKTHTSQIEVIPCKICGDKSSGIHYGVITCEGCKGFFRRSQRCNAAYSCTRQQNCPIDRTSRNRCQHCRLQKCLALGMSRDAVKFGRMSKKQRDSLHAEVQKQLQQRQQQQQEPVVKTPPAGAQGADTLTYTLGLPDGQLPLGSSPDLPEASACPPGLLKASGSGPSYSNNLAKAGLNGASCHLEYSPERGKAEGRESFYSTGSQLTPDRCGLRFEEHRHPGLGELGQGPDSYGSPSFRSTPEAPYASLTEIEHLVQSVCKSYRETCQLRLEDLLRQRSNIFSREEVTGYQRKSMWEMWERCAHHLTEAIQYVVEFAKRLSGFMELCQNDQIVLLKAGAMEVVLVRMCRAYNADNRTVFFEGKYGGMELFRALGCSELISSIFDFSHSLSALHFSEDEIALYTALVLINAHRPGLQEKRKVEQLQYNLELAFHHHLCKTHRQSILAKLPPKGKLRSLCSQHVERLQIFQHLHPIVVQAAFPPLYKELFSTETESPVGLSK

c1ccc(CCCN2CCN(CCOC(c3ccccc3)c3ccccc3)CC2)cc1
inactive: outcome [1] | outcome [2] | outcome [3] | outcome [4] | outcome [5] | outcome [6] | outcome [7]

CC(C)[C@]12O[C@H]1[C@@H]1O[C@]13[C@]1(O[C@H]1C[C@H]1C4=C(CC[C@@]13C)C(=O)OC4)[C@@H]2O
96.4%: activity, percent of control [12]
inactive: Potency [8] | outcome [9] | max response [10] -3.04%
103%: remaining parasite growth % (stronger effect = lower value) [11]

COc1ccc2c(c[n+](C)c3c4cc5c(cc4ccc23)OCO5)c1OC
inactive: Potency [8] | outcome [9] | outcome [1] | outcome [2] | outcome [3] | outcome [4] | outcome [5] | outcome [6] | outcome [7]
47.6%: remaining parasite growth % (stronger effect = lower value) [11]
active: Potency [10] 18.7 µM
36.7%: activity, percent of control [12]

ClC1=C(Cl)[C@]2(Cl)[C@@H]3[C@@H]4C[C@@H]([C@H]5O[C@@H]45)[C@@H]3[C@@]1(Cl)C2(Cl)Cl
inactive: activation [13] -1.01% | max response [14] 12.3% | Potency [15] | max response [16] -16.9% | max response [17] -27.3% | Potency [18]

Brc1ccccc1-c1ccccc1
inactive: Potency [19]

C=CCN1CC[C@]23CCCCC2[C@H]1Cc1ccc(O)cc13 (stereo partly specified)
inactive: outcome [1] inactive; inhibitor; fitted 0.0301 uM | outcome [2] | outcome [3] | outcome [4] | outcome [5] | outcome [6] | outcome [7]

CC(=O)NCCc1c[nH]c2ccccc12
inactive: outcome [1] | outcome [2] | outcome [3] | outcome [4] | outcome [5] | outcome [6] | outcome [7] | max response [10] 17.3%

CN1C2CCC1CC(OC(=O)c1cc(Cl)cc(Cl)c1)C2 (stereo unspecified)
inactive: outcome [1] | outcome [2] | outcome [3] | outcome [4] | outcome [5] | outcome [6] | outcome [7]

O=S(=O)(O)C(F)(F)C(F)(F)C(F)(F)C(F)(F)F
inactive: activation [13] 1.87% and 3.11% | max response [14] 5.33% and 1.27% | Potency [15] | max response [16] -3.1% and 4.61% | max response [10] -9.45% | max response [17] -11.1% and -18% | Potency [18]

CCCCC(CC)COC(=O)c1ccccc1C(=O)O (stereo unspecified)
active: Potency [14] 28.2 µM

COCCOCCO
inactive: activation [13] -0.559% and 0.0587% | max response [14] -0.0911% and 0.363% | Potency [15] | max response [16] -0.036% and -2.85% | max response [10] -9.77% | max response [17] -8% and -15.7% | Potency [18]

Cc1nc2cnc3ccc(C#Cc4cccnc4)cc3c2n1-c1ccc(C(C)(C)C#N)cc1
active: Potency [8] 2.18 µM | Potency [10] 5.9 µM

C=CCON=C(C[C@H]1O[C@@H]2O[C@]3(C)CC[C@@H]4[C@H](C)CC[C@@H]([C@H]1C)[C@@]24OO3)[C@H]1O[C@@H]2O[C@]3(C)CC[C@H]4[C@H](C)CC[C@@H]([C@@H]1C)[C@@]24OO3
0.0103%: activity, percent of control [12]
active: Potency [8] 6.88 µM | Potency [10] 0.0083 µM
inactive: outcome [9]
-1.46%: remaining parasite growth % (stronger effect = lower value) [11]

CCCCCC[C@H]1C(=O)O[C@H](C)[C@H](NC(=O)c2cccc(NC=O)c2O)C(=O)O[C@@H](C)[C@@H]1OC(=O)CC(C)C
inactive: activation [13] -1.12% | Potency [15] | max response [16] -26.8% | max response [17] -27.4%

O=C(O)c1cc(Oc2ccc(C(F)(F)F)cc2Cl)ccc1[N+](=O)[O-]
inactive: activation [13] 2.44% | max response [14] -3.73% | Potency [15] | max response [16] -5.54% | max response [10] -10.7% | max response [17] -14.8% | Potency [18]

C1=CCOCc2cc(ccc2OCCN2CCCC2)Nc2nccc(n2)-c2cccc(c2)OCC1
107%: activity, percent of control [12]
active: Potency [8] 0.0434 µM
105%: remaining parasite growth % (stronger effect = lower value) [11]

Nc1c(Cl)c(Cl)c(Cl)c(Cl)c1Cl
inactive: max response [14] -0.704% | Potency [15] | max response [16] 1.83% | max response [10] 4.37% | max response [17] -4.75% | Potency [18]

O=C(N[C@H]1CN2CCC1CC2)c1ccc(Cl)cc1
inactive: outcome [1] | outcome [2] | outcome [3] | outcome [4] | outcome [5] | outcome [6] | outcome [7]

O=C(O)CCCOc1ccc(Cl)cc1Cl
inactive: activation [13] 4.85% | max response [14] 5.21% | Potency [15] | max response [16] -1.4% | max response [10] 19% | max response [17] -3.48% | Potency [18]

Oc1ccc2c3c1O[C@H]1c4[nH]c5c(c4C[C@@]4(O)[C@@H](C2)N(CC2CC2)CC[C@]314)C[C@@]1(O)[C@H]2Cc3ccc(O)c4c3[C@@]1(CCN2CC1CC1)[C@H]5O4
inactive: outcome [1] | outcome [2] | outcome [3] | outcome [4] | outcome [5] | outcome [6] | outcome [7]

CCCN(CCC)c1c([N+](=O)[O-])cc(S(N)(=O)=O)cc1[N+](=O)[O-]
inactive: activation [13] -1.72% | max response [14] 9.4% | Potency [15] | max response [17] -4.88% | Potency [18]
